Measurements taken from PubChem BioAssay (EPA / NIEHS).
Activity calls are given as the source filed them. Rule for the calls: active = hit-call score of the fitted dose curve at least 0.9, where 1 is the maximum; inactive = score below 0.9.

The compounds below were run against Myc proto-oncogene protein (Homo sapiens) (UniProt P01106) (assay: ATG_Myc_CIS: Attagene CIS-FACTORIAL HepG2 Assay for human Myelocytomatosis (Myc) Proto-Oncogene Transcription Factor (AID 2282990)). Conditions: HepG2, Attagene cis-reporter transcription factor activity; actives raise or lower the signal.
Sequence of Myc proto-oncogene protein (Homo sapiens) (P01106 whole entry, looked up): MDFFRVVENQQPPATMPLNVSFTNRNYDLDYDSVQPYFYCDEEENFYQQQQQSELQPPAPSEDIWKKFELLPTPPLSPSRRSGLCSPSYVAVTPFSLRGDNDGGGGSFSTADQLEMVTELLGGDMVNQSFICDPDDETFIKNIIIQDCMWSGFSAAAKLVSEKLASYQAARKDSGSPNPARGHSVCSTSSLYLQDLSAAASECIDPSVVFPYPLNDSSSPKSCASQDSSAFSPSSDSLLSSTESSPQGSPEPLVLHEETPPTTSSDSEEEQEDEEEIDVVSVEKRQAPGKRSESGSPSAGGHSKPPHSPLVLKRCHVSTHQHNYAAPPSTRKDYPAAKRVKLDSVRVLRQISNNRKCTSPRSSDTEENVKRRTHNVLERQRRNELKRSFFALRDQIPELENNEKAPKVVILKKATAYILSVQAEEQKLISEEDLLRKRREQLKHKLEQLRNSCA
Protocol: ATG_CIS is a cell-based, multiplexed-readout assay that uses HepG2, a human liver cell line, with measurements taken at 24 hours after chemical dosing in a 24-well plate.ATG_Myc_CIS is one of 52 assay component(s) measured or calculated from the ATG_CIS assay. It is designed to make measurements of mRNA induction, a form of inducible reporter, as detected with fluorescence intensity signals by Reverse transcription polymerase chain reaction (RT-PCR) and Capillary electrophoresis technology.Data from the assay component ATG_Myc_CIS was analyzed into 1 assay endpoint. This assay endpoint, ATG_Myc_CIS, was analyzed with bidirectional fitting relative to DMSO as the negative control and baseline of activity. Using a type of inducible reporter, measures of mRNA for gain or loss-of-signal activity can be used to understand the reporter gene at the transcription factor-level as they relate to the gene MYC. Furthermore, this assay endpoint can be referred to as a primary readout, because this assay has produced multiple assay endpoints where this one serves a reporter gene function. To generalize the intended target to other relatable targets, this assay endpoint is annotated to the dna binding intended target family, where the subfamily is basic helix-loop-helix leucine zipper.
Human liver HepG2 cells are transiently transfected with multiple reporter transcription units (MRTUs) in 6-well plates using FuGene 6 reagent (Roche; 3 ml FuGene/1 mg DNA). The MRTU constructs are regulated by a cis-regulating element (promoter). […] A major difference between the CIS and TRANS system is that in CIS activities of endogenous TFs are measured, whereas the TRANS assay evaluates changes in activities of exogenous, chimeric NR-Gal4 proteins. […] At the end of 24 hour incubation, total RNA was isolated using TriZol reagent (Invitrogen). The isolated RNA is then reverse-transcribed using oligo(dT) primer and Mo-MLV reverse transcriptase (Invitrogen) with DNAse I (Ambion) treatment for 30 min. The one-tenth of the produced cDNA was amplified by PCR using Taq DNA polymerase (Invitrogen) and two reporter sequence-specific primers. The PCR products were fluorescently labeled by primer extension with 6-arboxyfluorescein (6-FAM) 5'-labeled reporter sequence-specific primer (2 min at 95 C, 20 s at 68 C and 10 min at 72 C) and these products were digested with 5U of HpaI (New England Biolabs) for 2h at 37 C. The fragments were purified using Qiaquick PCR columns (Qiagen), analyzed on an ABI 3130xL genetic analyzer (Applied Biosystems) with peak positions identified by using a set of X-rhodamine (ROX)-labeled MapMarker1000 molecular weight standards (BioVentures). The raw capillary electrophoresis data was processed using Attagraph software (Attagene).
CN(N=O)c1ccccc1 was tested, and the outcome was “inactive”.
In the case of CSc1nc(N=[N+]=[N-])nc(NC(C)C)n1, the outcome is reported as “inactive”.
For CC(C)(C)C(=O)CCl, the outcome was “inactive”.
CCC(=O)c1ccc(Cl)cc1 was tested, and the outcome was “inactive”.
In the case of N#CCNCC#N, the outcome is reported as “inactive”.
NNc1ccccc1 was tested, and the outcome was “inactive”.
With CNC(=N[N+](=O)[O-])NCC1CCOC1 (stereo not given) the outcome was “inactive”.
With CCOP(O)OCC the outcome was “inactive”.
CCC(C)c1cc(C(C)(C)C)cc(-n2nc3ccccc3n2)c1O (stereo not given) was tested, and the outcome was “inactive”.
For C=CC(=O)OC, the outcome was “inactive”.
For Cc1ncc(C[n+]2csc(CCO)c2C)c(N)n1, the outcome was “inactive”.
Cc1ccc(C)c2ccccc12 was tested, and the outcome was “inactive”.
CCC1CCC(=O)O1 (stereo not given) was tested, and the outcome was “inactive”.
With CC(C)(c1cc(Cl)c(O)c(Cl)c1)c1cc(Cl)c(O)c(Cl)c1 the outcome was “inactive”.
For CCCCOC(=O)CCC(=O)OCCCC, the outcome was “inactive”.
With Cc1ccccc1CCl the outcome was “inactive”.
C[C@]12CC[C@H](O)C[C@H]1CC[C@@H]1[C@@H]2C[C@@H](O)[C@]2(C)[C@@H](C3=CC(=O)OC3)CC[C@]12O was tested, and the outcome was “inactive”.
For CCN(CC)C(=S)S, the outcome was “inactive”.
In the case of C[C@]12CC[C@H]3[C@@H](CC[C@@]45O[C@@H]4C(O)=C(C#N)C[C@]35C)[C@@H]1CC[C@@H]2O, the outcome is reported as “inactive”.
For CCNCC, the outcome was “inactive”.
For CC(C)(C)C(O)C(Oc1ccc(-c2ccccc2)cc1)n1cncn1 (stereo not given), the outcome was “inactive”.
COc1cc(OC)c(OC)cc1C=O was tested, and the outcome was “inactive”.
For CC[N+](=O)[O-], the outcome was “inactive”.
For ClC1=C(Cl)[C@]2(Cl)[C@@H]3[C@@H](Cl)[C@H](Cl)C[C@@H]3[C@@]1(Cl)C2(Cl)Cl, the outcome was “inactive”.
In the case of C#CC1(O)CCCCC1, the outcome is reported as “inactive”.
With C=CCc1ccc(OC(=O)Cc2ccccc2)c(OC)c1 the outcome was “inactive”.
In the case of C=CC(=O)OCC(CC)CCCC (stereo not given), the outcome is reported as “inactive”.
[CH3][Sn]([Cl])([Cl])[Cl] was tested, and the outcome was “inactive”.
CC1OC(C)OC(C)O1 (stereo not given) was tested, and the outcome was “inactive”.
With O=CNC(N1CCN(C(NC=O)C(Cl)(Cl)Cl)CC1)C(Cl)(Cl)Cl (stereo not given) the outcome was “inactive”.
In the case of O=S(=O)(O)O, the outcome is reported as “inactive”.
With C=CCO the outcome was “inactive”.
In the case of CCC(C)c1cc([N+](=O)[O-])cc([N+](=O)[O-])c1OC(=O)C=C(C)C (stereo not given), the outcome is reported as “inactive”.
For C=C(Cl)Cl, the outcome was “inactive”.
With CC(=O)c1cc2c(cc1C)C(C)(C)C(C)CC2(C)C (stereo not given) the AC50 was 60.9 µM (active).
In the case of C[N+](C)(C)CC(=O)[O-], the outcome is reported as “inactive”.
For N#Cc1cccc(C#N)c1, the outcome was “inactive”.
For O=C1Nc2ccc(Cl)cc2C(c2ccccc2)=NC1O (stereo not given), the outcome was “inactive”.
For COC(=O)COc1ccc(Cl)cc1Cl, the outcome was “inactive”.
With COc1cc(OC)nc(Oc2cccc(Oc3nc(OC)cc(OC)n3)c2C(=O)O)n1 the outcome was “inactive”.
